The record followed here is PubChem BioAssay (NCI).

This is part of a sample that, as a whole, favours compounds with a hit. Of some 83,000 tested, about 20% had one in any assay.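 Step 1: grow cells in 96-well plates. Step 2: add test compound at a single concentration. Step 3: incubate 48 h. Step 4: record percent growth.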 Values without a mark were called inactive. Active and inactive are the calls of the source.

The experiment concerns SW-620 colon. The experiment is described as follows: NCI-60 one-dose screen, 48 h (100 = growth as untreated, 0 = no growth, -100 = all killed). As to conditions: 10 µM unless noted. The method, then: Growth inhibition of the SW-620 human tumor cell line is measured as a screen for anti-cancer activity. Cells are grown in 96 well plates and exposed to the test compound for 48 hours. Compounds are tested at a single concentration, which is 10^-5 M for most compounds. The reported endpoint is percent growth (GI% or GIPRCNT), where numbers from 0 - 100% represent growth inhibition, and numbers from -100% - 0 represent cell death. For example, a value of 40 represents 60% growth inhibition. A value of 0 means no net growth occurred over the course of the experiment. A value of -40 indicates 40% of cells at the beginning of the experiment died by the end of the experiment. A value of -100 means all cells are dead at the end of the experiment.
NCI-60 Human Tumor Cell Lines Screen was performed using the standard one-dose NCI protocol, which is described in more detail at https://dtp.cancer.gov/discovery_development/nci-60/default.htm.
Compounds with GIPRCNT values below 10 were considered active. Activity score was based on GIPRCNT using the following formula: […]
Score is 0 for GIPRCNT values of 100 or above, 50 for GIPRCNT values of 0, and 100 for GIPRCNT values of -100.
Regarding `S=c1nc(-c2ccccc2)oc(=NC2CCCCC2)n1C1CCCCC1`, the growth was 5.42% (active). As for `CC(C)c1cc(C(C)C)c(S(=O)(=O)Oc2ccc(NC(=O)c3ccc(Cl)cc3)cc2)c(C(C)C)c1`, the growth was 21.7%.

`COc1ccc(-c2csc(NC(=O)N3CCN(c4cc5c(cc4F)c(=O)c(C(=O)O)cn5C4CC4)CC3)n2)cc1`: the growth is 15.7%. As for `Cc1ccc(-c2nc(N3CCN(C(=O)c4ccc(OC(F)(F)F)cc4)CC3)c3ccccc3n2)cc1`, the growth was 97%. Turning to `COc1ccc([C@H]2c3cc(OC)c(OC)cc3C=C(C=O)C2CO)cc1OC` (stereo not given in full), the growth was 21.5%.

Consider `COc1cc(C(=O)/C=C/c2c(Cl)nc3sccn23)cc(OC)c1OC`, for which the growth was 65.8%. For the compound `CN1C(=C2C(=O)OC(C)(C)OC2=O)CCC1C(=O)NCc1ccc(Cl)cc1Cl` (stereo not given), the growth is 104%. As to `CCCCCCNC(=O)Oc1ccc(/C(=C(\C)c2ccc(Cl)cc2)c2ccc(OCCN3CCCCC3)cc2)cc1`, the growth was 7.33% (active).

Take `CC(C)n1cnc2c(Nc3cccc(Cl)c3)nc(N[C@H]3CCCC[C@@H]3N)nc21`: the growth is 55.5%. For the compound `Cc1cccc2c3c(sc12)C(c1ccc(Cl)cc1)C(C#N)=C(N)O3` (stereo not given), the growth was 26.9%.

As to `Cc1ccc(NC2=C(Cl)C(=O)c3nc(C)ccc3C2=O)cc1`, the growth is -30.7% (active). The same measure for `CCCCn1c(=O)c(-c2cc(-c3ccc(Cl)cc3)nc(-c3ccc(Cl)cc3)c2)cc2cc(Cl)ccc21`: 99.7%; for `Cc1ccc2sc3c(NCCN)nc4ccccc4c3c(=O)c2c1`: -61.9% (active); for `COc1ccc(C2NC(=O)C(C#N)c3c2sc2c(F)cccc32)c(OC)c1` (stereo not given): 32.3%. In the case of `c1cc(-c2nnc(SSc3ncnc4nc[nH]c34)o2)ccn1`, the growth is 34.6%. For `COc1ccc(C(=O)n2nc(-c3ccccc3)nc2N)cc1OC`, the growth was 90.3%. With `C=CCNc1ccc2c3c(cccc13)C(=O)N(N1C(=O)c3cccc4cccc(c34)C1=O)C2=O`, the growth is 108%. With `NCCCNc1nc2ccccc2c2c(=O)c3cc(F)cc(F)c3sc12`, the growth is -75.6% (active). Consider `COc1cc(-c2nc3sccn3c2-c2ccnc(NCCCNS(=O)(=O)c3ccc(F)cc3)n2)ccc1F`, for which the growth was 106%. With `Cc1cccc2c3c(sc12)C(c1ccc(Cl)cc1)C(C#N)=C(/N=C/c1ccc(Cl)cc1)O3` (stereo not given), the growth is 26.1%. Consider `Cc1nc(/N=C(\N)NC(=O)Nc2ccccc2Cl)sc1C`, for which the growth was 36.3%. Consider `CCC(C)(c1cc(C(C)(C)C)c(O)c(C(C)(C)C)c1)c1cc(C(C)(C)C)c(O)c(C(C)(C)C)c1`, for which the growth was 102%. Take `CC(=O)OC[C@H]1OC(Sc2sc(C(=O)c3ccc(Cl)cc3)c(N)c2-c2nc3ccccc3s2)[C@H](OC(C)=O)[C@@H](OC(C)=O)[C@@H]1OC(C)=O` (stereo not given in full): the growth was 82.7%.

Turning to `c1cc2nc(-c3cn[nH]c3)c3c(c2cc1-c1cn[nH]c1)C1CCC3C1` (stereo not given), the growth is 77.5%. For the compound `C=CCc1cc(C)ccc1NC(C(=O)NCC(=O)OC)c1ccccc1` (stereo not given), the growth is 117%. The same measure for `Cc1ccc(-c2nc(N3CCN(CC(=O)Nc4ccc(Cl)c(C(F)(F)F)c4)CC3)c3ccccc3n2)cc1`: 91.7%; for `COc1ccc(-c2conc2-c2ccccc2)cc1`: 19.8%. Turning to `COc1ccc(-c2nc3sc(-c4ccc(Cl)cc4)cn3n2)cc1`, the growth was 59.6%. In the case of `NCCCNc1nc2ccccc2c2c(=O)c3cccc(F)c3sc12`, the growth is -62.5% (active). On to `O=C(Nc1ccc(Br)cc1F)c1cc(Br)ccc1O`, for which the growth is 8.55% (active).

Regarding `CC1=C([Se]CC(OC(=O)[C@@H](CSSC(C)(C)C)NC(=O)OC(C)(C)C)C(=O)NC(C)(C)C)C(=O)c2ccccc2C1=O` (stereo not given in full), the growth is -83.3% (active). Turning to `CC(=O)Oc1ccccc1C(=O)N=C1[Se]CCCN1C(=O)c1ccccc1OC(C)=O`, the growth was 88.4%. For `O=c1c2cccc(F)c2sc2c(NCCCNCCO)nc3ccccc3c12`, the growth is -68.1% (active).

For `c1ccc(-c2nc3nonc3nc2-c2ccccc2)cc1`, the growth was 82.3%. Under `CC(C)C(=O)Nc1ccc(-c2nc(-c3cccc(OCCN4CCOCC4)c3)c(-c3ccnc(Br)c3)[nH]2)cc1` stands 50.4%; under `c1ccc(Nc2cc(-c3cccnc3)[nH]n2)cc1`, 115%; under `CNC(C)[C@H]1CCC2C3CCC4C[C@@H](N(C)C(=O)c5ccccc5)CC[C@]4(C)C3CC[C@@]21C` (stereo not given in full), -21.7% (active). The same measure for `NC1CCN(c2nc(Nc3cccc(C(F)(F)F)c3)c3c(=O)[nH]ccc3n2)CC1`: -76.8% (active). Take `O=C(S)CNC(=O)c1ccccc1`: the growth is 97.6%. Under `CCCCOc1nc2c(C)cccc2cc1-c1cc(-c2ccc(Cl)cc2)nc(-c2ccc(Cl)cc2)c1` stands 98.4%.
